# Results taken from article PMC5998130.
# Biological target: Smad nuclear-interacting protein 1 (UniProt Q8TAD8)
# Assay: mass-spectrometry hit list; affinity purification or IP with mass spectrometry
substance,measurement,value
"DNA-directed RNA polymerase II subunit RPB1, P24928",listed as a hit,yes
